Our source for the growth values is PubChem BioAssay (NCI).

About 83,000 compounds went through this panel and 20% of them were active in at least one assay; those are over-represented in the sample as a whole.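 96-well plates, one dose, 48 hours. Percent growth reported; active if below 10.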 Unmarked numbers belong to inactive results. The source made the active and inactive calls.

For this assay, the system named is OVCAR-5 ovarian. In words: NCI-60 one-dose screen, 48 h (100 = growth as untreated, 0 = no growth, -100 = all killed). Particulars: 10 µM unless noted. As to the method: Growth inhibition of the OVCAR-5 human tumor cell line is measured as a screen for anti-cancer activity. Cells are grown in 96 well plates and exposed to the test compound for 48 hours. Compounds are tested at a single concentration, which is 10^-5 M for most compounds. The reported endpoint is percent growth (GI% or GIPRCNT), where numbers from 0 - 100% represent growth inhibition, and numbers from -100% - 0 represent cell death. For example, a value of 40 represents 60% growth inhibition. A value of 0 means no net growth occurred over the course of the experiment. A value of -40 indicates 40% of cells at the beginning of the experiment died by the end of the experiment. A value of -100 means all cells are dead at the end of the experiment.
NCI-60 Human Tumor Cell Lines Screen was performed using the standard one-dose NCI protocol, which is described in more detail at https://dtp.cancer.gov/discovery_development/nci-60/default.htm.
Compounds with GIPRCNT values below 10 were considered active. Activity score was based on GIPRCNT using the following formula: […]
Score is 0 for GIPRCNT values of 100 or above, 50 for GIPRCNT values of 0, and 100 for GIPRCNT values of -100.
As to `CCCOc1cc2ccccc2cc1C(=O)Nc1nc(NC)c2c(ccc3nccc32)[nH]1`, the growth is -61.4% (active).

Regarding `CCC#CC[C@H](O)C/C=C1/C(=O)C=C[C@@H]1C/C=C\CCCC(=O)OC`, the growth was 32.4%.

Consider `O=C(Cc1ccccc1Nc1c(Cl)cccc1Cl)NN1C(=O)/C(=C/c2ccc(Br)cc2)SC1=S`, for which the growth is 100%.

For `O=C(/C=C/c1ccc(C(F)(F)F)cc1)Nc1ccc(C=C2c3ccccc3C(=O)c3ccccc32)cc1`, the growth was 84.2%.

On to `COc1cc(/C=C/c2cc(O)c3cc(C(C)=O)c(=O)oc3c2)cc2c1O[C@]1(C)CC[C@@H](O)C(C)(C)[C@H]1C2`, for which the growth is 70.6%.

With `C=CC(=O)Nc1cccc(-c2nc(SC)nc(NCc3ccccc3)c2C#N)c1`, the growth was 85.4%.

`CC(C)CSc1nc(N)nc2c1ncn2C1OC(CO)C(O)C1O` (stereo not given): the growth is 93%.

On to `CC1=CC(=NN=c2cc(C)n([O-])c(C)c2)C=C(C)[N+]1=O`, for which the growth is 110%.

Consider `CCCCC/C(C=C(C#N)C#N)=C/c1ccccc1`, for which the growth was 113%.

Regarding `O=C(/C=C/C=C/c1ccc2c(c1)OCO2)N/N=C\c1ccc(O)cc1O`, the growth was 42.5%.

`CCCOc1cc2ccccc2cc1C(=O)Nc1nc(N)c2c(ccc3nccc32)[nH]1`: the growth was -67.7% (active).

As to `Cc1ccc(NC(=O)C2CCC(CN3CCN(C)CC3)CC2)cc1Nc1nccc(-c2cccnc2)n1` (stereo not given), the growth was 92%.

As to `COc1ccc(C(=O)COc2ccc(/C=C3\COc4ccc(OC)cc4C3=O)cc2)cc1`, the growth was 108%.

Take `Cc1cn2c(/C=C3/C(=O)Nc4c3ccc3ccccc43)c(C(F)(F)F)nc2s1`: the growth is 43.4%.

With `CCOc1cc2c(cc1OCC)C(c1cc(OC)c(O)cc1Cl)NCC2` (stereo not given), the growth was 85.9%.

For the compound `O=C(Cn1cccc(Nc2ccccc2)c1=O)Nc1ccccc1`, the growth was 90.1%.

`O=C(Oc1cccnc1)c1ccsc1Nc1ccnc(C(F)(F)F)c1`: the growth is 102%.

Consider `COc1cc(C(=O)Oc2ccccc2OC(=O)c2cc(OC)c(OC)c(OC)c2)cc(OC)c1OC`, for which the growth was 97.4%.

Take `COc1cc2c(cc1OC)C(Sc1ccc(SC)cc1)c1c(nc(N)c(C#N)c1N)O2` (stereo not given): the growth is -63.1% (active).

With `CC(=O)Oc1ccc(Cl)cc1CN(C(C)=O)C1CCCCC1`, the growth is 103%.

With `CCCCN1CCCn2c1nc1c2c(=O)n(CCC)c(=O)n1CCC`, the growth was 105%.

In the case of `CC(=O)Nc1ccc(S(=O)(=O)Nc2cccc(-c3nc(-c4ccc(NC(=O)c5cccnc5)cc4Cl)no3)c2)cc1`, the growth is 84.7%.

As for `CC(=O)NCC1c2c(n(C)c3c(Cl)c(Cl)ccc23)C(=O)NC1(C)C` (stereo not given), the growth is 88.7%.

`Cc1cc(N2CCCCC2)nc(NC2CCCC(Nc3ccnc4cc(Cl)ccc34)C2)n1` (stereo not given): the growth is 11.2%.

Consider `CCN1CCC2(CC1)NC(=O)c1c(c3ccc(Cl)c(Cl)c3n1C)C2C#N` (stereo not given), for which the growth was 74.3%.

As to `O=C1c2cccc3cccc(c23)C(=O)N1CCCCCN1CCN(CCCCCOc2ccc(-c3nc4ccc(N5CCOCC5)cc4[nH]3)cc2)CC1`, the growth was 158%.

`C/C1=C\CC[C@@]2(C)O[C@H]2[C@H]2OC(=O)C(CN3CCN(CC4C(=O)O[C@H]5[C@H]4CC/C(C)=C/CC[C@@]4(C)O[C@@H]54)CC3)[C@@H]2CC1` (stereo not given in full): the growth is 103%.

On to `CSc1nc(NCCO)c(C#N)c(-c2cccc([N+](=O)[O-])c2)n1`, for which the growth is 98.1%.

For `O=C(CCCCC(=O)N/N=C\c1ccccc1O)N/N=C\c1ccccc1O`, the growth was 59%.

Consider `CCc1nc(N)nc(N)c1C#CC(C)c1ccc(-c2ccncc2)cc1Cl` (stereo not given), for which the growth is 57.6%.

As to `CC(=O)c1cc2c(N)c(C(=O)Nc3cccc(F)c3C)sc2nc1C`, the growth is 110%.

As for `CN(C)CCCNc1c2ccccc2nc2ccccc12`, the growth was 97.9%.

For `CC(=O)c1cc(C(=O)c2ccc3c(c2)Sc2ccccc2N3)n2ccccc12`, the growth is 68.2%.

Consider `CS(=O)(=O)c1ccc(-n2nc(-c3ccc(Br)cc3)c3ccccc3c2=O)cc1`, for which the growth is 108%.

As to `COc1cccc(/C=C2\Oc3cc(OCCN4CCCC4)ccc3C2=O)c1`, the growth is 100%.

As for `COc1cc2nnc3c4cccnc4[nH]c3c2cc1OC`, the growth is 75%.

Take `CN1CCN(CCCOc2cccc3nc(Nc4cc(Cl)cc(Cl)c4)ccc23)CC1`: the growth was 3.71% (active).

As to `CCOC(=O)n1cc(-c2nonc2-c2cn(C)c3ncccc23)c2cc(F)ccc21`, the growth is 87.7%.

`O=[N+]([O-])c1ccccc1/C=N\NC(=S)N/N=C/c1ccccc1[N+](=O)[O-]`: the growth is 86.4%.

Consider `N#Cc1c(N)n(CCNC(=O)c2ccccc2)c2nc3ccccc3nc12`, for which the growth is 79%.
